Source: PubChem BioAssay (EPA / NIEHS)
Inconclusive results are not listed. The source made the active and inactive calls. Rule for the calls: active = hit-call score of the fitted dose curve at least 0.9, where 1 is the maximum; inconclusive = response in the unintended direction; inactive = score below 0.9.

Test system: not listed separately
Experiment: ATG_GAL4_TRANS: Attagene TRANS-FACTORIAL HepG2 Assay for GAL4 (Internal Marker) (AID 2282976)
Conditions: HepG2 Attagene TRANS GAL4 internal marker reporter
In short: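 HepG2 cells transiently transfected with multiplexed GAL4-UAS reporter constructs were dosed for 24 h. Reporter mRNA was measured by RT-PCR, 6-FAM primer extension, HpaI digestion and capillary electrophoresis, and gain of signal was fitted relative to DMSO.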

| SMILES | outcome |
| --- | --- |
| COc1cc(OC)c(OC)cc1C=O | inactive |
| [N-]=[N+]=CC(=O)OC[C@H](N)C(=O)O | inactive |
| COCC(=O)N(c1c(C)cccc1C)N1CCOC1=O | inactive |
| CC(C)CCCCCCCOP(=O)(Oc1ccccc1)Oc1ccccc1 | inactive |
| C=COCCCl | inactive |
| C=CCN(CC=C)C(=O)C(Cl)Cl | inactive |
| [Cl-].[Cl-].[Cl-].[Yb+3] | inactive |
| CCOC(=O)N(C)N=O | inactive |
| O=CNC(N1CCN(C(NC=O)C(Cl)(Cl)Cl)CC1)C(Cl)(Cl)Cl (stereo not given) | inactive |
| CCC[N+](=O)[O-] | inactive |
| CC(C)C#N | inactive |
| S=c1[nH]c2ccccc2[nH]1 | inactive |
| O=S(=O)(c1ccccc1)c1ccccc1 | inactive |
| CC1(C)C(=O)NC(=O)NC1=O | inactive |
| CCOC(=O)COc1ccc(Cl)cc1Cl | inactive |
| N#Cc1cccc(C#N)c1 | inactive |
| N#CC(c1ccccc1)c1ccccc1 | inactive |
| C[N+](C)=CCl | inactive |

Molecular target: Estrogen-related receptor gamma (Homo sapiens) (UniProt P62508)
Sequence (P62508 whole entry, looked up): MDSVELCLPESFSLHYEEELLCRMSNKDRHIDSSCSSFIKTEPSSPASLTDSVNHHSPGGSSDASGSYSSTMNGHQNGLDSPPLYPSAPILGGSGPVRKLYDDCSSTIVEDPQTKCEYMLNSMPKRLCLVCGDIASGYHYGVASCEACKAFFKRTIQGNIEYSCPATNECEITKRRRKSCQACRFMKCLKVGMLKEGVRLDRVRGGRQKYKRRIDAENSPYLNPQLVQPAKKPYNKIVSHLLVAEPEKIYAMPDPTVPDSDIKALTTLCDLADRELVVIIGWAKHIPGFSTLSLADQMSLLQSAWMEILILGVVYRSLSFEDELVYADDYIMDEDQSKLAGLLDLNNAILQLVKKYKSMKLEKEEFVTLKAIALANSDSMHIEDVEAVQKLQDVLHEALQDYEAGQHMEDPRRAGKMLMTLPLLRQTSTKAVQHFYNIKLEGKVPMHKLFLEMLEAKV
Experiment: ATG_ERRg_TRANS: Attagene TRANS-FACTORIAL HepG2 Assay for human Estrogen-Related Receptor gamma (ERRg) (AID 2282977);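 note: hits increase reporter signal over DMSO so potencies reflect activators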
Conditions: HepG2 Attagene TRANS reporter, ERRg transactivation
In short: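 HepG2 cells transiently transfected with multiplexed GAL4-UAS reporter units driven by chimeric NR-Gal4 proteins; 24 h exposure. Reporter mRNA quantified by RT-PCR, fluorescent labelling, HpaI digestion and capillary electrophoresis; gain of signal vs DMSO.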

| SMILES | outcome |
| --- | --- |
| O=C1C(Cl)=C(Cl)C(=O)C(Cl)=C1Cl | inactive |
| CC(C)c1ccc(O)cc1 | inactive |
| O=C(NCNC(=O)NC1C(=O)NC(=O)N1CO)NC1C(=O)NC(=O)N1CO (stereo not given) | inactive |
| C=COCCCl | inactive |
| CC(Cc1ccc(C(C)(C)C)cc1)CN1C[C@@H](C)O[C@@H](C)C1 (stereo not given in full) | inactive |
| O=CNC(N1CCN(C(NC=O)C(Cl)(Cl)Cl)CC1)C(Cl)(Cl)Cl (stereo not given) | inactive |
| S=c1[nH]c2ccccc2[nH]1 | inactive |
| ClC1=C(Cl)[C@]2(Cl)[C@@H]3[C@@H](Cl)[C@H](Cl)C[C@@H]3[C@@]1(Cl)C2(Cl)Cl | inactive |
| O=S(=O)(c1ccccc1)c1ccccc1 | inactive |

Molecular target: Glucocorticoid receptor (Homo sapiens) (UniProt P04150)
Sequence (P04150 whole entry, looked up): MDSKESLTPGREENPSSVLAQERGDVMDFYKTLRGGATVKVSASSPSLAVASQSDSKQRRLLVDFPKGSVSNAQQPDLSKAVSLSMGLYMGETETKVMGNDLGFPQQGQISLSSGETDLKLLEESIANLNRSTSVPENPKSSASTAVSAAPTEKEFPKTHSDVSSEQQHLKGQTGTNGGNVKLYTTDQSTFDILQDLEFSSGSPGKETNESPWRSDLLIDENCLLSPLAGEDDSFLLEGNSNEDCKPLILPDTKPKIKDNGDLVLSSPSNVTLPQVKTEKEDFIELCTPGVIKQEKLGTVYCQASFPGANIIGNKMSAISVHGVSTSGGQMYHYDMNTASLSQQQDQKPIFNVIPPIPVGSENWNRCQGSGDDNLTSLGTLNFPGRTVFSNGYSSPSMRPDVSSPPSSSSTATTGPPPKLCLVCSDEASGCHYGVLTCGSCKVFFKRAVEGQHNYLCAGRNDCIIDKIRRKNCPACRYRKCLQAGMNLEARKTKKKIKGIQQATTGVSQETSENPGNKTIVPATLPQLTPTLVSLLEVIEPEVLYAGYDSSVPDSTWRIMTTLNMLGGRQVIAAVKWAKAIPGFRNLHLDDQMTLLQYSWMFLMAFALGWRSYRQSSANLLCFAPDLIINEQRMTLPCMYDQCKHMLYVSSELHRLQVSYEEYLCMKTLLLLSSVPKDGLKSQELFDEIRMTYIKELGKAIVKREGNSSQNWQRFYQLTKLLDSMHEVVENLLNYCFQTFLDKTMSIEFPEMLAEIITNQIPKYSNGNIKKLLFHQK
Experiment: ATG_GR_TRANS: Attagene TRANS-FACTORIAL HepG2 Assay for human Glucocorticoid Receptor (GR) (AID 2282978);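 note: activators score as hits since higher reporter transcript over DMSO is fitted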
Conditions: HepG2 Attagene TRANS GR reporter, mRNA transcription
In short: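 Transiently transfected HepG2 cells express chimeric NR-GAL4 proteins acting on GAL4-UAS reporter units. Compounds are applied for 24 h. mRNA induction over DMSO is measured by capillary electrophoresis.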

| SMILES | outcome |
| --- | --- |
| N#CCCCCC#N | inactive |
| CC1CCC(=O)O1 (stereo not given) | inactive |
| CC(C)c1ccc(O)cc1 | inactive |
| CC(C)(c1cc(Cl)c(O)c(Cl)c1)c1cc(Cl)c(O)c(Cl)c1 | inactive |
| CC(C)CCCCCCCOP(=O)(Oc1ccccc1)Oc1ccccc1 | inactive |
| C=CCN(CC=C)C(=O)C(Cl)Cl | inactive |
| CC(Cc1ccc(C(C)(C)C)cc1)CN1C[C@@H](C)O[C@@H](C)C1 (stereo not given in full) | inactive |
| O=CNC(N1CCN(C(NC=O)C(Cl)(Cl)Cl)CC1)C(Cl)(Cl)Cl (stereo not given) | inactive |
| CC(C)C#N | inactive |
| c1ccc(Nc2ccc3ccccc3c2)cc1 | inactive |
| Cc1ccc(OP(=O)(Oc2ccc(C)cc2)Oc2ccc(C)cc2)cc1 (tested in a mixture with another compound) | inactive |
| ClC1=C(Cl)[C@]2(Cl)[C@@H]3[C@@H](Cl)[C@H](Cl)C[C@@H]3[C@@]1(Cl)C2(Cl)Cl | inactive |
| c1ccc(P(c2ccccc2)c2ccccc2)cc1 | inactive |
| CCOC(=O)COc1ccc(Cl)cc1Cl | inactive |
| N#Cc1cccc(C#N)c1 | inactive |
| C[N+](C)=CCl | inactive |

Molecular target: Bile acid receptor (Homo sapiens) (UniProt Q96RI1)
Sequence (Q96RI1 whole entry, looked up): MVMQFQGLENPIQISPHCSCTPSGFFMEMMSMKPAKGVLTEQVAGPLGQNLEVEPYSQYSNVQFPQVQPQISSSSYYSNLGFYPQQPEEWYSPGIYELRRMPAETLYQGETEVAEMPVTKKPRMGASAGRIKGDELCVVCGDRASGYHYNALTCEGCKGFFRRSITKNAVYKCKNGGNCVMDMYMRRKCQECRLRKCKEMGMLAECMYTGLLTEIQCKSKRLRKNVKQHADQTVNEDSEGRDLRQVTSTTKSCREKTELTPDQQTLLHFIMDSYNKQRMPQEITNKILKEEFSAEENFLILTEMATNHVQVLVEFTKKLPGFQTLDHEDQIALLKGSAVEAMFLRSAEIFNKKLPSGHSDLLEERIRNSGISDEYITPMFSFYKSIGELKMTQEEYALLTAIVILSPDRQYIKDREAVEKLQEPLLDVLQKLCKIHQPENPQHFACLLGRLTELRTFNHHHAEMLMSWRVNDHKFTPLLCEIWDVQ
Experiment: ATG_FXR_TRANS: Attagene TRANS-FACTORIAL HepG2 Assay for Farnesoid X Receptor (FXR) (AID 2282979);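 note: hits raise reporter mRNA above DMSO so AC50 marks FXR activation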
Conditions: HepG2 Attagene TRANS FXR-GAL4 reporter transcription
In short: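 HepG2 cells transiently transfected with reporter constructs in which a chimeric FXR-GAL4 protein drives a GAL4-UAS reporter; 24 h compound exposure. Reporter mRNA measured by RT-PCR, FAM labelling, HpaI digestion and capillary electrophoresis; gain-of-signal versus DMSO.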

| SMILES | outcome |
| --- | --- |
| O=C1C(Cl)=C(Cl)C(=O)C(Cl)=C1Cl | inactive |
| COCC(=O)N(c1c(C)cccc1C)N1CCOC1=O | inactive |
| CC(C)CCCCCCCOP(=O)(Oc1ccccc1)Oc1ccccc1 | inactive |
| C=COCCCl | inactive |
| CC(Cc1ccc(C(C)(C)C)cc1)CN1C[C@@H](C)O[C@@H](C)C1 (stereo not given in full) | inactive |
| CCCCCc1cc(O)cc(O)c1 | inactive |
| c1ccc(Nc2ccc3ccccc3c2)cc1 | inactive |
| ClC1=C(Cl)[C@]2(Cl)[C@@H]3[C@@H](Cl)[C@H](Cl)C[C@@H]3[C@@]1(Cl)C2(Cl)Cl | inactive |
| CCC(C)c1cc(C(C)(C)C)cc(-n2nc3ccccc3n2)c1O (stereo not given) | inactive |
| O=C1Nc2ccc(Cl)cc2C(c2ccccc2)=NC1O (stereo not given) | inactive |
| N#CC(c1ccccc1)c1ccccc1 | inactive |

Molecular target: Oxysterols receptor LXR-alpha (Homo sapiens) (UniProt Q13133)
Sequence (Q13133 whole entry, looked up): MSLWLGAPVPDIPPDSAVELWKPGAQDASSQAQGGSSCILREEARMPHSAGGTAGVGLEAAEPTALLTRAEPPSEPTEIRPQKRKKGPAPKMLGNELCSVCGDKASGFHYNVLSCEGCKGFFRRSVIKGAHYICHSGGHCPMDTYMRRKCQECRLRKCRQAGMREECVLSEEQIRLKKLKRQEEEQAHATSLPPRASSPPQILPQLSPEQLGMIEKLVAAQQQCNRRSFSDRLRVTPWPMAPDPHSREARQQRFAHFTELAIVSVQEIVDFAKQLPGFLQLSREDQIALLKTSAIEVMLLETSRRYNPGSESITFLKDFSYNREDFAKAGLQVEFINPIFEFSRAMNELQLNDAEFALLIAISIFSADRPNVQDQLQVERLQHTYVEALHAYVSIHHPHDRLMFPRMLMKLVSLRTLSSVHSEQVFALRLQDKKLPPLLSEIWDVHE
Experiment: ATG_LXRa_TRANS: Attagene TRANS-FACTORIAL HepG2 Assay for human Liver X Receptor alpha (LXRa) (AID 2282980)
Conditions: HepG2 Attagene TRANS reporter, LXRa transactivation
In short: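 HepG2 cells were transiently transfected with multiplexed reporter units driven by chimeric LXRa–GAL4 fusion proteins, then dosed for 24 h. Reporter mRNA was quantified by RT-PCR, fluorescent labelling and capillary electrophoresis; gain of signal fitted against DMSO baseline.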

| SMILES | outcome |
| --- | --- |
| O=C1C(Cl)=C(Cl)C(=O)C(Cl)=C1Cl | inactive |
| [N-]=[N+]=CC(=O)OC[C@H](N)C(=O)O | inactive |
| C=COCCCl | inactive |
| CC(Cc1ccc(C(C)(C)C)cc1)CN1C[C@@H](C)O[C@@H](C)C1 (stereo not given in full) | inactive |
| [Cl-].[Cl-].[Cl-].[Yb+3] | inactive |
| CCOC(=O)N(C)N=O | inactive |
| O=CNC(N1CCN(C(NC=O)C(Cl)(Cl)Cl)CC1)C(Cl)(Cl)Cl (stereo not given) | inactive |
| CC(C)(O)C#N | inactive |
| CC(C)C#N | inactive |
| CSc1nc(N=[N+]=[N-])nc(NC(C)C)n1 | inactive |
| O=S(=O)(c1ccccc1)c1ccccc1 | inactive |
| N#Cc1cccc(C#N)c1 | inactive |
| O=C1Nc2ccc(Cl)cc2C(c2ccccc2)=NC1O (stereo not given) | inactive |

Molecular target: Oxysterols receptor LXR-beta (Homo sapiens) (UniProt P55055)
Sequence (P55055 whole entry, looked up): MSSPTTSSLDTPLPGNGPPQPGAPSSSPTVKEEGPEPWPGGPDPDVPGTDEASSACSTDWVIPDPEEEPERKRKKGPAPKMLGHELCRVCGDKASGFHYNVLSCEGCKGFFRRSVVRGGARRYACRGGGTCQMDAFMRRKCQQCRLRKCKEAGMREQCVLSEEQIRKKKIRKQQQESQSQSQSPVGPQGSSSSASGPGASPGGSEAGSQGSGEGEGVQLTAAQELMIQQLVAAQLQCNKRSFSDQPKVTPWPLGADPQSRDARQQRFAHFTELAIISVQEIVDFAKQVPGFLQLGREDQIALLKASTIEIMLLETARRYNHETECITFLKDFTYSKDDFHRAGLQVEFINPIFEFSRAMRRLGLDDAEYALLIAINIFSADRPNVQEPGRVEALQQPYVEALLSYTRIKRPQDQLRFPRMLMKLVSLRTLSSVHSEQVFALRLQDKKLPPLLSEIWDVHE
Experiment: ATG_LXRb_TRANS: Attagene TRANS-FACTORIAL HepG2 Assay for human Liver X Receptor beta (LXRb) (AID 2282981)
Conditions: HepG2 Attagene TRANS GAL4-LXRb reporter, mRNA
In short: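 Transient transfection HepG2 (multiplexed RTUs, GAL4-UAS); NR-Gal4 chimera; 24 h exposure; RNA → RT-PCR → 6-FAM primer extension → HpaI → CE; increase vs DMSO.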

| SMILES | outcome |
| --- | --- |
| O=C1C(Cl)=C(Cl)C(=O)C(Cl)=C1Cl | inactive |
| N#CCCCCC#N | inactive |
| CC(C)c1ccc(O)cc1 | inactive |
| CC(C)(c1cc(Cl)c(O)c(Cl)c1)c1cc(Cl)c(O)c(Cl)c1 | inactive |
| [N-]=[N+]=CC(=O)OC[C@H](N)C(=O)O | inactive |
| CC(C)CCCCCCCOP(=O)(Oc1ccccc1)Oc1ccccc1 | inactive |
| CC(Cc1ccc(C(C)(C)C)cc1)CN1C[C@@H](C)O[C@@H](C)C1 (stereo not given in full) | inactive |
| CCOC(=O)N(C)N=O | inactive |
| O=CNC(N1CCN(C(NC=O)C(Cl)(Cl)Cl)CC1)C(Cl)(Cl)Cl (stereo not given) | inactive |
| CCC[N+](=O)[O-] | inactive |
| CC(C)C#N | inactive |
| c1ccc(Nc2ccc3ccccc3c2)cc1 | inactive |
| CSc1nc(N=[N+]=[N-])nc(NC(C)C)n1 | inactive |
| CC=Cc1ccc2c(c1)OCO2 | inactive |
| O=S(=O)(c1ccccc1)c1ccccc1 | inactive |
| CC(=O)/C=C/c1ccccc1 | inactive |
| CCN(CC)C(=S)S | inactive |
| O=C1Nc2ccc(Cl)cc2C(c2ccccc2)=NC1O (stereo not given) | inactive |
